The campaign covered roughly 320,000 compounds. About 22,000 (6.9%) were called active. Where a call stands in place of a potency, no number is given. Not shown: some 27% with an inconclusive outcome. The sample holds actives, similar compounds and a random draw of the others, so the mix is not that of the screen. Calls follow the shape of the dose curve; as a rule, active = well fitted inhibition curve with a large enough effect; inconclusive = small, poorly fitted or top-dose-only effect, or another doubt; inactive = no such curve, though single readings can be large or run the other way.
Assay: Primary qHTS for delayed death inhibitors of the malarial parasite plastid, 96 hour incubation
Settings: P. falciparum luciferase reporter growth; series mostly up to 28.7 µM
In short: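 96 h incubation, 37 C, 5% CO2, of luciferase-reporter P. falciparum-infected RBCs (2% hematocrit, 0.05% parasitemia final) with test compounds; endpoint luminescence.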
With `Cc1ccc(NC(=S)N(CCN(C)C)Cc2cccs2)cc1C` the Potency was “inactive”.
For `CCC1(C)Cc2c(sc3nc(SC)[nH]c(=O)c23)CO1` (stereo unspecified), the Potency was 9.28 µM (active).
In the case of `COC(=O)c1ccc(C(=O)OC)c(NC(=S)N2CCCCC2)c1`, the Potency is reported as “inactive”.
For `N#C/C(=C\c1cccnc1)C(=O)Nc1ccc(SC(F)F)cc1`, the Potency was “inactive”.
For `CC(=O)c1ccc(S(=O)(=O)NCc2nnnn2-c2ccccc2)cc1`, the Potency was “inactive”.
In the case of `COc1cccc(NC(=O)COC(=O)/C=C/c2ccco2)c1`, the Potency is reported as “inactive”.
For `CC(CC(=O)Nc1ccc(F)cc1F)S(=O)(=O)c1ccc2c(c1)NC(=O)CO2` (stereo unspecified), the Potency was 6.57 µM (active).
For `Cc1cccc(C)c1NC(=O)CSc1nnc(-c2ccccc2)n1Cc1ccc2c(c1)OCO2`, the Potency was “inactive”.
In the case of `CC1CCN(C(=O)c2ccc3c(c2)NC(=O)CN3)CC1`, the Potency is reported as “inactive”.
For `Cc1cccn2c(=O)c3cc(C#N)c(=O)n(CCCN4CCOCC4)c3nc12`, the Potency was 2.62 µM (active).
In the case of `COC(=O)c1cn(-c2ccccc2)nc1-c1cccnc1`, the Potency is reported as 7.38 µM (active).
For `CCCCN(C)CCC(=O)Nc1ccc(Cl)cc1`, the Potency was “inactive”.
With `Cc1onc(-c2ccccc2)c1C(=O)N1CCN(S(=O)(=O)c2ccccc2C(F)(F)F)CC1` the Potency was “inactive”.
With `Cc1ccc(NC(=O)NCC(c2cccnc2)N2CCOCC2)cc1` (stereo unspecified) the Potency was “inactive”.
In the case of `O=S(=O)(c1cc(Cl)ccc1Cl)N1CCN(Cc2ccco2)CC1`, the Potency is reported as “inactive”.
With `COC(=O)Cc1ccc(OCC(=O)NC2CCCC2)cc1` the Potency was “inactive”.
With `Cc1ccc(S(=O)(=O)N(CC(=O)N2CCc3ccccc3C2)c2cccc(Cl)c2)cc1` the Potency was 8.28 µM (active).
In the case of `Cc1cccc(NC(=O)c2nc[nH]c2C(=O)NCC(=O)OCc2ccccc2)c1`, the Potency is reported as “inactive”.
For `Cc1cc(C)c(SCCc2ccncc2)c(C)c1`, the Potency was 10.4 µM (active).
In the case of `Cc1nc(C)c(-c2nnc(-c3cccc(S(=O)(=O)N(C)C)c3)o2)cc1C(=O)NN`, the Potency is reported as “inactive”.
For `C=CCn1c(SCC(=O)c2ccc(Br)cc2)nnc1C(C)NC(=O)Cc1ccc(OC)cc1` (stereo unspecified), the Potency was “inactive”.
With `CC1(C)Cc2c(sc3nc4n(c(=N)c23)CCCCC4)CO1` the Potency was “inactive”.
For `CN(C(=O)CC1C(=O)NCCN1Cc1ccc(F)cc1Cl)C1CCCCC1` (stereo unspecified), the Potency was “inactive”.
In the case of `COC(=O)c1ccc(CSc2nncn2C)cc1`, the Potency is reported as “inactive”.
With `CCOC(=O)CC1COCCN1C(=O)c1cc(COc2ccc(F)c(F)c2)on1` (stereo unspecified) the Potency was “inactive”.
With `Cc1cc(C(=O)COC(=O)c2cccs2)c(C)n1-c1c(C)n(C)n(-c2ccccc2)c1=O` the Potency was “inactive”.
For `COc1ccc(C)cc1NC(=O)C(Sc1ccccc1)c1ccccc1` (stereo unspecified), the Potency was “inactive”.
With `Cc1nnc(SC(C)C(=O)Nc2ccc(S(=O)(=O)NC3CCCCC3)cc2)s1` (stereo unspecified) the Potency was “inactive”.
In the case of `CCOC(=O)c1nnn(-c2nonc2-n2cccc2)c1CN1CCC(C(=O)OCC)CC1`, the Potency is reported as 0.928 µM (active).
In the case of `CC(CCc1ccccc1)NC(=O)c1cnc(Cl)c(Cl)c1` (stereo unspecified), the Potency is reported as “inactive”.
With `COc1ccc(CC(=O)N/N=C(\C)c2ccccn2)cc1` the Potency was 3.29 µM (active).
In the case of `Cc1ccc(C(=O)Nc2ccn(C)n2)cc1`, the Potency is reported as “inactive”.
With `CCN(CC(=O)Nc1ccccc1OC)C(=O)CC1CC2CCC1C2` (stereo unspecified) the Potency was “inactive”.
For `O=C(NCc1ccccc1)C1=C[C@H](C2CC2)C[C@H](OCc2ccc(CO)cc2)O1`, the Potency was “inactive”.
For `COc1cccc(N(CC(=O)NC2CCCC2)C(=O)Cn2nnc(-c3ccc(C)o3)n2)c1`, the Potency was 11.7 µM (active).
For `Cc1ccc(-n2c(N)c(C(=O)N3CCOCC3)sc2=S)c(C)c1`, the Potency was “inactive”.
With `COc1ccc(NC(=O)CCN2CCCC2)c(OC)c1` the Potency was “inactive”.
In the case of `Cc1ccc(C)c(C(=O)N2CCC(n3nccc3NC(=O)C3CC3)CC2)c1`, the Potency is reported as “inactive”.
With `O=S(=O)(c1cnccc1N1CCN(/N=C/c2ccc(Br)cc2)CC1)N1CCCCC1` the Potency was “inactive”.
With `CCn1cc(/C=C(\NC(=O)c2cc(OC)c(OC)c(OC)c2)C(=O)N2CCN(C)CC2)c2ccccc21` the Potency was “inactive”.
For `CCOc1ccc(C(CC(=O)O)NC(=O)C23CC4CC(CC(C4)C2)C3)cc1OC` (stereo unspecified), the Potency was “inactive”.
With `CCC(C(=O)NCCC(C)C)N(Cc1ccccc1Cl)C(=O)c1snc(C(N)=O)c1N` (stereo unspecified) the Potency was “inactive”.
In the case of `CC(OC(=O)Cc1ccc(F)cc1)C(=O)N1CCc2ccccc21` (stereo unspecified), the Potency is reported as “inactive”.
In the case of `CCCCn1c(N)c(N(CC(C)C)C(=O)c2cccc(S(=O)(=O)N3CCN(C(C)=O)CC3)c2)c(=O)[nH]c1=O`, the Potency is reported as “inactive”.
In the case of `CCC(C)CCN1CCN=C1N(C)C` (stereo unspecified), the Potency is reported as “inactive”.
In the case of `O=C(NCCCn1ccnc1)c1cc2c(s1)CCCC2`, the Potency is reported as “inactive”.
In the case of `C/C(=N\OCC(=O)O)c1ccc(Cl)cc1`, the Potency is reported as “inactive”.
For `Cc1ccc(S(=O)(=O)n2cccc2CO)cc1`, the Potency was “inactive”.
With `CCOCCCNC(=O)c1cc2c(=O)n3ccccc3nc2s1` the Potency was 10.4 µM (active).
For `COc1ccccc1CCC(=O)NNC(=O)c1ccncc1`, the Potency was “inactive”.
In the case of `CC(=O)N1CC[n+]2c(-c3ccc([N+](=O)[O-])cc3)csc21`, the Potency is reported as “inactive”.
For `O=C(NCc1ccc2c(c1)OCO2)c1ccc(Cl)s1`, the Potency was “inactive”.
For `O=C(CSc1nc(=O)n2ccccc2n1)Nc1ccc2c(c1)OCCO2`, the Potency was “inactive”.
With `COc1ccc(CN2CCN(Cc3ccc(OC)c(OC)c3OC)CC2)cc1` the Potency was “inactive”.
For `Cn1cc(/C=C/C(=O)N2CCCC(C(=O)c3ccc(C(F)(F)F)cc3)C2)cn1` (stereo unspecified), the Potency was 10.4 µM (active).
In the case of `CCOc1ccc(NC(=S)N2CCC(N(C)CC3CCCO3)CC2)cc1` (stereo unspecified), the Potency is reported as 11.7 µM (active).
With `O=C(NCC1CCCO1)c1cc2c([nH]c3ccccc32)c(-c2ccc(F)cc2)n1` (stereo unspecified) the Potency was 9.28 µM (active).
In the case of `COc1ccc(NC(=O)CC(NC(C)c2ccccc2)C(=O)O)cc1` (stereo unspecified), the Potency is reported as “inactive”.
In the case of `CC(C)c1cc(CN2CCOCC2)cc(C(C)C)c1O`, the Potency is reported as 10.4 µM (active).
In the case of `Cc1cccc(C(=O)NNC(=O)CSc2nnc(C(C)C)n2C)c1`, the Potency is reported as “inactive”.
In the case of `Cn1c(O)c(C=Nc2ccc3c(c2)CCC3)c(=O)n(C)c1=O`, the Potency is reported as “inactive”.
For `Cc1cc(NC(=O)c2ccco2)c(=O)n(Cc2c(F)cccc2Cl)c1`, the Potency was “inactive”.
In the case of `CCNS(=O)(=O)c1ccc(NC(=O)Nc2cccc(C(F)(F)F)c2)cc1`, the Potency is reported as “inactive”.
For `Cc1ccccc1OCC(=O)Nc1nnc(S(=O)(=O)N2CCCC2)s1`, the Potency was “inactive”.
For `Cc1cc(C)c2c(-c3ccc(F)cc3)c(C#N)c(=O)n(C)c2n1`, the Potency was “inactive”.
For `CC12CN3CCN(CC(C3)/C1=N\NC(=O)c1ccccc1N)C2`, the Potency was “inactive”.
With `CCCSc1nc2c(c(=O)n(C)c(=O)n2C)n1Cc1ccc(C)cc1` the Potency was 13.1 µM (active).
In the case of `CN(C)c1ccc(S(=O)(=O)NCC(=O)NCC2CCCCC2)cc1[N+](=O)[O-]`, the Potency is reported as “inactive”.
With `CCCCNC(=O)c1ccc(-n2c(=S)[nH]c3ccccc3c2=O)cc1` the Potency was “inactive”.
In the case of `C=CCn1c(SCc2c(C)noc2C)nc2sc3c(c2c1=O)CCC(C)C3` (stereo unspecified), the activity change, negative = inhibition is reported as -1.1% [at 5.75 µM] (inactive).
With `Clc1ccc2nc3c(c(-c4ccccc4)c2c1)CNCC3` the Potency was 13.1 µM (active).
In the case of `Cc1cccc(Cn2c(N3CCN(c4ccccc4)CC3)nc3c2c(=O)n(C)c(=O)n3C)c1`, the Potency is reported as “inactive”.
For `CCOC(=O)N1CCN(C(=O)Cc2ccc(-n3c(=S)[nH]c4ccccc4c3=O)cc2)CC1`, the Potency was 13.1 µM (active).
In the case of `CCOc1cc(/C=N/NC(=O)c2cccc(S(=O)(=O)N3CCOCC3)c2)ccc1OCC(=O)N(C)C`, the Potency is reported as “inactive”.
For `CC[N+](C)(CC)CCC[n+]1c(-c2ccccc2)c2cc(N)ccc2c2ccc(N)cc21`, the Potency was 0.233 µM (active).
In the case of `C#CCOCCOCCOCCNc1nc(N2CCN(C(=O)[C@H](CCCCN)n3cc(CCC(=O)O)nn3)CC2)nc(N2CCN(C(=O)[C@H](CCCCN)n3cc(CC(C)O)nn3)CC2)n1` (stereo partly specified), the Potency is reported as “inactive”.
For `CCOc1ccc(NC(=O)CN(C)C(=O)CSc2ccccc2)cc1OCC`, the Potency was “inactive”.
In the case of `CCOc1ccc2[nH]c(C(=O)N/N=C/c3cccc(OC)c3OC)cc2c1`, the Potency is reported as “inactive”.
For `Cc1nc(C(=O)Nc2ccc(Cl)cc2)sc1C1(C)CC(c2ccccc2)=NO1` (stereo unspecified), the Potency was “inactive”.
For `CN1CCN(c2ccc(S(=O)(=O)N3CCOCC3)cc2NC(=O)CCc2ccccc2)CC1`, the Potency was “inactive”.
With `CCC(=O)N1c2ccc(S(=O)(=O)CCC(=O)N3CCN(c4ccccc4)CC3)cc2CC1C` (stereo unspecified) the Potency was “inactive”.
With `COc1ccc(-c2cc(C(=O)n3cnc4ccccc43)c3ccccc3n2)cc1` the Potency was “inactive”.
With `CC1CCN(C(=O)c2ccccc2NC(=O)Cc2ccccc2)CC1` the Potency was “inactive”.
For `CCC1=Nc2cc(C(=O)NCCCN3CCOCC3)ccc2Sc2ccc(Br)cc21`, the Potency was “inactive”.
For `Cc1snc(SCc2c(F)cccc2Cl)c1C#N`, the Potency was “inactive”.
For `NC(=O)Cc1ccc2c(c1)[nH]c1ccccc12`, the Potency was “inactive”.
With `COc1ccc(-c2csc(NC(=O)COC(=O)Cc3ccc(Cl)cc3Cl)n2)cc1` the Potency was “inactive”.
For `O=C1[C@H]2[C@@H](c3ccc(Cl)cc3)N3C(=O)N(c4cccc(F)c4)C(=O)[C@@]3(Cc3ccccc3)[C@H]2C(=O)N1C1CCCCC1`, the Potency was 8.28 µM (active).
With `Brc1ccc(C2CC(c3ccccc3)=Nc3ccccc3N2)cc1` (stereo unspecified) the Potency was “inactive”.
In the case of `CC1(C)CC(=O)C2=C(C1)Nc1cc(C(=O)c3ccccc3)ccc1NC2c1ccccn1` (stereo unspecified), the Potency is reported as “inactive”.
In the case of `O=C(/C=C/c1ccc(Cl)c([N+](=O)[O-])c1)c1cccnc1`, the Potency is reported as “inactive”.
In the case of `CCCCN(C(=O)c1ccc(S(=O)(=O)N2CCOCC2)cc1)C1CCS(=O)(=O)C1` (stereo unspecified), the Potency is reported as “inactive”.
For `CCN1CCN(Cc2c(O)ccc3c(=O)c(-c4ccc(OC)c(OC)c4)c(C(F)(F)F)oc23)CC1`, the Potency was “inactive”.
For `CC1CN(C2CCCCC2)c2nc3c(c(=O)n(C)c(=O)n3C)n2C1` (stereo unspecified), the Potency was “inactive”.
In the case of `CC(C)C[C@H](NC(=O)N1CCn2c1nc1ccccc12)C(=O)NC1CC1`, the Potency is reported as “inactive”.
With `CC(Oc1ccccc1)C(=O)Nc1c2c(nn1-c1ccccc1)CS(=O)C2` (stereo unspecified) the Potency was “inactive”.
For `CN1/C(=C\C(=O)c2cccnc2Cl)C(C)(C)c2ccccc21`, the Potency was “inactive”.
In the case of `COCC(=O)Nc1c(C(=O)N2CCCC2)oc2ccccc12`, the Potency is reported as “inactive”.
With `COc1ccc(C(=O)Nc2cc(C)c(NC(=O)c3ccccc3OC)cn2)cc1` the Potency was “inactive”.
With `Cc1ccc(CNC(=O)Cn2c(=O)c3sccc3n(Cc3cccc([N+](=O)[O-])c3)c2=O)cc1` the Potency was 8.28 µM (active).
For `Cc1ccc(-c2nnc(CN3CCN(C)CC3)o2)cc1`, the Potency was “inactive”.
Potency is read from the fitted curve at half-maximal effect.
